# Screening data: PubChem BioAssay, National Center for Advancing Translational Sciences (NCATS)
# An excerpt weighted towards active compounds, which were near 7.5% of everything screened.
# NPC1 promoter act: activates the NPC1 promoter; Huh7 NPC1 promoter luciferase reporter, 24 h; Potency, µM (titrated, usually from 9.22 µM), hits mostly activators; hit rate 2.4% among 320,000; AID 485313; also: nearly all actives have a fitted effect of over 60% in size
#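 Luminescence from an NPC1 promoter-driven luciferase reporter in stably transfected Huh7 cells was measured after 24 h compound treatment at 37 °C, followed by 10 min ambient incubation with luciferase detection reagent.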
# Rab9 prom act: activates the Rab9 promoter; Huh7 Rab9 promoter-luciferase reporter, luminescence, 24 h; Potency, µM (highest dose often 9.22 µM), actives largely listed as activators; hit rate 2.8% among 320,000; also: nearly all actives have a fitted effect of over 60% in size
#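 Quantitative HTS format; Huh7 Rab9-luciferase reporter cells (1500/well) receive compound 2 h post-plating, incubate 24 h at 37 °C, then get luciferase reagent for 10 min before luminescence reading.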
# ELG1 genotoxic: induces genotoxicity in HEK293T cells with luciferase-tagged ELG1; HEK293T ELG1-luciferase reporter, luminescence, 16 h; Potency, µM (doses to about 46 µM), actives largely listed as activators; hit rate 1.3% among 330,000; also: nearly all actives have a fitted effect of over 60% in size
#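 16 hr compound incubation (37 °C, 5% CO2) of HEK293T cells carrying luciferase-tagged ELG1; luciferase then measured by ONE-Glo luminescence after 30 min at RT.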
# Luc counter: blocks Kinase-Glo luciferase, a counter-screen artifact; Q27757; Kinase-Glo luciferase, ATP luminescence, 8 min; Potency, µM (doses to about 38.3 µM), hits mostly inhibitors; hit rate 0.28% among 200,000; AID 1379; also: nearly all actives have a fitted effect of over 60% in size
#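 Recombinant Kinase-Glo luciferase, 10 uM ATP (linear range), luciferin; imidazole pH 7.2 / KCl / MgCl2 / Tween / BSA buffer; 8 min RT; luminescence.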
# FLuc modulator: counter-screen for miR-21 project: firefly luciferase inhibitors or activators. purified FLuc, Km substrates, luminescence inhibition. Potency, µM (doses to about 57.5 µM), actives largely listed as inhibitors. hit rate 6.9% among 360,000. AID 588342; also: nearly all actives have a fitted effect of over 55% in size
# Target sequence (P08659 whole entry, looked up): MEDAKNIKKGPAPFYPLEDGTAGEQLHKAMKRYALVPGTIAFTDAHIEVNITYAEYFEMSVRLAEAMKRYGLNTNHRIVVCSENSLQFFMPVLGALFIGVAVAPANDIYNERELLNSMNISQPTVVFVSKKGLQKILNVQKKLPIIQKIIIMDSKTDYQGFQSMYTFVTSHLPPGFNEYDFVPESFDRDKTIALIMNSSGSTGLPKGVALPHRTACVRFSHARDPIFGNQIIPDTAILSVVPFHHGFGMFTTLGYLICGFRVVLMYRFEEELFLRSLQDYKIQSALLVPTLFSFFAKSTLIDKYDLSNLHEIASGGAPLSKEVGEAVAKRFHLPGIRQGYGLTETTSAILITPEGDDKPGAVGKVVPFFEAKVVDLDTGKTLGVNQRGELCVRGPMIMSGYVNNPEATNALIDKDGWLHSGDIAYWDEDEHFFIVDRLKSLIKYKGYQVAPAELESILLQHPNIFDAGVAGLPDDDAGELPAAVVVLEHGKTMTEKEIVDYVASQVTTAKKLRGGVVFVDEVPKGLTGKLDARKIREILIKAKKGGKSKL
#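 Purified P. pyralis luciferase (10nM final) with 10uM D-luciferin and 10uM ATP (Km levels) in 50mM Tris acetate pH 7.5, 10mM Mg acetate, 0.01% Tween-20, 0.05% BSA; qHTS 6-point titration, ~60 µM downward; luminescence read.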
# SMN2 splice enh: increases expression of the SMN2 splice variant | AID 1458 | hit rate 2.8% among 210,000 | Potency, µM (highest dose often 46.1 µM), hits mostly activators | HEK293 SMN2-luciferase splicing reporter, luminescence, 30-36 h; also: nearly all actives have a fitted effect of over 55% in size
#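 HEK293 cells carry an SMN2 […]–luciferase reporter in which exon 7 inclusion puts luciferase in frame. Cells were plated 10-12 h before compound addition, then incubated 30-36 h at 37C. ONE-Glo luminescence was read; sodium butyrate at 4.5 mM final served as control.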
# Hits are given with their value; . = inactive; ? = inconclusive; / = not tested or not shown. Calls follow the shape of the dose curve; as a rule, active = well fitted curve in the direction sought with a large enough effect; inconclusive = small, poorly fitted or top-dose-only effect, or another doubt; inactive = no such curve, though single readings can be large; an effect the other way counts as inactive or inconclusive.
SMILES,NPC1 promoter act,Rab9 prom act,ELG1 genotoxic,Luc counter,FLuc modulator,SMN2 splice enh
Cc1cc(/C=N/Nc2nc(N)ncc2[N+](=O)[O-])c(C)n1-c1cccc(C(F)(F)F)c1,0.891µM,0.447µM,?,/,1.51µM,/
COc1cc([N+](=O)[O-])ccc1NC(=O)N1CCC2(CC1)Nc1ccccc1-n1cccc12,/,/,/,/,.,/
O=C(CCn1c2c(c3ccccc31)CCCC2)NNC(=O)c1ccccc1C(=O)O,.,.,.,/,26.9µM,/
Cc1ccc(NC(=O)Cn2c(=O)n(-c3ccc(Cl)c(Cl)c3)c(=O)c3c(C)c(C)sc32)c(C)c1,/,/,/,/,.,.
Cc1cc(C)c(NC(=O)COc2ccccc2C(=O)Nc2ccc3c(c2)oc2ccccc23)c(C)c1,.,.,.,.,13.5µM,.
O=C(NCc1ccccc1)c1ccc(CSc2nc3cccnc3n2Cc2cccc(F)c2)cc1,/,/,/,/,.,/
Cc1csc(NC(=O)c2ccc(C(=O)Nc3nc(C)cs3)cc2)n1,.,.,.,/,.,/
O=C(CNC(=O)c1ccccc1)OC1CCCCC1,4µM,0.89µM,?,.,12µM,13µM
O=c1c(-c2cc(F)cc(F)c2)nc2cnc(N3CCNCC3)nc2n1Cc1cccs1,/,/,/,.,/,.
COc1ccc(C2N=C(c3ccccc3)NO2)cc1OC (stereo unspecified),.,.,?,/,11µM,/
COc1ccc(CCC(=O)O)cc1OC,.,.,.,/,.,/
O=C(Nc1ccc(F)cc1F)c1ccc2c(c1)OCCO2,0.501µM,0.631µM,?,/,4.78µM,/
O=C(Nc1nc(COc2ccccc2)cs1)c1ccccc1F,.,.,.,.,27µM,.
O=C(NCCCNC(=O)c1ccccn1)c1cccc(F)c1,.,.,.,/,.,/
Cc1ccnc(NC(=O)c2cccc(S(=O)(=O)N3CCN(c4ccccc4)CC3)c2)c1,.,?,?,/,1.9µM,/
O=C(CS(=O)(=O)c1ccccc1)N1CCc2ccccc21,4µM,2.5µM,?,.,15µM,14µM
CCOC(=O)c1ccccc1NC(=O)c1cn(CC)c2nc(C)ccc2c1=O,1µM,0.794µM,?,.,3.38µM,.
Cc1cccc(NC(=O)CSc2nc3ccc(NC(=O)COc4ccc(Cl)cc4)cc3s2)c1,/,/,/,/,.,/
O=C(Nc1nnc(SCc2ccc(Cl)cc2)s1)c1ccco1,.,.,.,.,.,.
C/C(=N/NC(=O)c1cc(C)[nH]n1)c1ccco1,?,3.98µM,?,/,21.3µM,/
CCOc1ccccc1C1C(C(=O)Nc2ccccc2)=C(C)Nc2c(C(=O)Nc3ccc(F)cc3)cnn21 (stereo unspecified),/,/,/,/,.,.
O=C(Nc1ccc(-c2nc3ccccc3o2)cc1)C1CCCO1 (stereo unspecified),0.316µM,0.447µM,?,.,1.35µM,7.94µM
O=C(O)c1ccccc1-c1ccccc1C(=O)Nc1ccc(-c2nc3cc(Cl)ccc3o2)cc1,.,.,.,/,15µM,/
CC(C)c1ccc(/C=N/N2CCN(c3ccccn3)CC2)cc1,?,?,.,/,?,/
CCC(C(=O)N1CCN(c2ccccc2)CC1)n1c(C)c2cnn(-c3ccccc3)c(=O)c2c1C (stereo unspecified),/,/,/,/,.,.
SMILES,NPC1 promoter act,Rab9 prom act,ELG1 genotoxic,Luc counter,FLuc modulator,SMN2 splice enh
CCN(CC)S(=O)(=O)c1ccc(NC(=O)c2cccs2)cc1,.,.,.,.,.,/
COc1ccc(NC(=O)CSc2nc3ccccc3c(=O)[nH]2)cc1S(N)(=O)=O,.,.,.,/,19µM,/
CCCC(=O)Nc1cc(-c2nc3cccnc3s2)ccc1C,/,/,/,/,9.5µM,/
O=C(COc1ccc(Cl)cc1)NNC(=O)c1ccccn1,.,.,.,.,.,.
CCc1ccc2oc(-c3cc(NC(=O)C(C)C)cc(C)c3O)nc2c1,/,/,/,/,.,.
Fc1ccc(-c2nnc(CSc3nnc4ccccn34)o2)cc1,?,?,?,.,?,?
Cc1ccc2nc(-c3ccccc3N)[nH]c2c1,1.1µM,0.5µM,1.2µM,.,0.76µM,7.1µM
CS(=O)(=O)Cc1ccc(C(=O)N2CCN(C(=O)c3cccs3)CC2)cc1,/,/,.,/,/,/
CCOc1ccc(N(CC)S(=O)(=O)N2CCCC(C(=O)NCCc3ccccc3OC)C2)cc1 (stereo unspecified),/,/,/,/,.,/
CCOC(=O)Cc1csc(NC(=O)Nc2ccc(C)cc2)n1,.,.,.,/,3µM,/
